# According to PubChem BioAssay (NCI):
# The panel holds about 83,000 compounds, 20% with a hit somewhere; the sample as a whole holds those more often.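 Activity criterion: percent growth below 10, measured after cells in 96-well plates were exposed to a single compound concentration for 48 hours.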 Unmarked numbers belong to inactive results. Active and inactive are the calls of the source.
# Legend:
# Assay in all cases: NCI-60 one-dose screen, 48 h (100 = growth as untreated, 0 = no growth, -100 = all killed)
# Details in all cases: 10 µM unless noted
# [1] = system: HCT-15 colon
# [2] = system: HT29 colon
# [3] = system: SNB-75 CNS
# [4] = system: PC-3 prostate
# [5] = system: SK-MEL-5 melanoma
# [6] = system: UACC-62 melanoma
# [7] = system: LOX IMVI melanoma
# [8] = system: SK-MEL-28 melanoma
# [9] = system: U251 CNS
SMILES,growth [1],growth [2],growth [3],growth [4],growth [5],growth [6],growth [7],growth [8],growth [9]
O=c1[nH]cnc2c1C(c1ccc(Br)cc1)c1sc3c(F)cccc3c1O2 (centres undefined),99.2%,104%,85.1%,82.9%,98.7%,82.5%,99.2%,105%,
COc1cc(-c2nc3ccc(C)cc3[nH]2)ccc1OCC(=O)N=Nc1c(O)[nH]c2ccc(Cl)cc12,58.8%,-27.6% (active),-42.1% (active),11.1%,56%,19.9%,-96.8% (active),3.39% (active),-41.6% (active)
N=C(N)c1ccc(-c2ccc(-c3ccc(Cl)cc3Cl)s2)cc1F,-75.7% (active),-29.4% (active),20.7%,-14.1% (active),50.8%,-54% (active),-89.9% (active),83.7%,-52.1% (active)
COc1ccc(C2=CN3CC=CCC3CC2=O)cc1 (centres undefined),108%,84.5%,103%,81.9%,96.4%,,99.8%,112%,91.4%
CSCCC(NC(=O)c1ccccc1)C(=O)N/N=C1\S/C(=C/c2ccc(Cl)cc2)C(=O)N1C (centres undefined),96.4%,91.4%,57.8%,84.9%,82.9%,91.1%,89.3%,85.9%,64.2%
N#CCC1=NC(c2cccs2)=Nc2ccccc2S1,109%,89.5%,94%,71.1%,93.8%,70.1%,99.1%,88.4%,87.7%
O=C(Cn1nnc2ccccc21)N/N=C/c1ccccc1F,106%,99.5%,95.2%,96%,102%,88.5%,101%,108%,97.1%
CC1(C)C2CC=C(/C=N/NC(=O)C3CCC(=O)N3)C1C2 (centres undefined),104%,106%,91.6%,102%,101%,99.2%,96.9%,108%,101%
O=C(CCCCNC(=O)c1cc(=O)c(O)co1)Nc1ccccc1,49%,98.2%,84.9%,95.9%,98.6%,90.1%,45.3%,103%,92.8%
Cc1ccc(/C=C/C(=O)c2ccc(NC(=O)CSc3nc4c([nH]3)c(=O)n(C)c(=O)n4C)cc2)c(C)c1,70.7%,53.3%,18.9%,49.3%,69.5%,69.5%,39.1%,62.2%,-67.5% (active)
CC(=O)c1c(Nc2ccc(F)c(F)c2F)[nH]c2c(F)cc(F)cc2c1=O,4.32% (active),3.62% (active),-14.8% (active),4.75% (active),-75.8% (active),-27.9% (active),,4.71% (active),0.133% (active)
O=C(N/N=C/c1ccc([N+](=O)[O-])cc1)c1ccc2nc(-c3ccc(Cl)cc3)[nH]c2c1,29.9%,8.25% (active),69.3%,21.4%,2.58% (active),43.7%,-0.908% (active),45.3%,22.3%
N#Cc1c(-c2cccc([N+](=O)[O-])c2)cc(-c2ccc(Nc3nc(Nc4ccc(F)cc4)nc(Nc4ccc(F)cc4)n3)cc2)nc1N,103%,113%,102%,92%,84.4%,110%,,114%,110%
Cc1ccc(C)n1/C=C/n1c(C)ccc1C,106%,102%,80.7%,62.8%,98.7%,98.8%,105%,125%,
O=C(c1ccc(Cl)cc1Cl)N1c2ccccc2Sc2ccccc21,29.6%,47.5%,59.6%,44%,34.6%,43.1%,23.9%,65.4%,33.1%
COc1ccc(C2=Nc3c/c(=C\c4c(O)[nH]c5cc(Cl)ccc45)ccc3=N2)cc1,55.8%,39.8%,41.6%,43.3%,60.7%,67.5%,,47%,74.3%
CC(C)C[C@@H](C(=O)N[C@H](C(=O)OC1CCCC1)c1ccccc1)[C@H](O)C(=O)NO,58.4%,58%,101%,49.6%,59.8%,68.8%,54.2%,63.2%,45.7%
COc1ccc2c(c1)c(-c1nonc1-c1c[nH]c3ccc(Br)cc13)cn2C,22.2%,11.9%,63.3%,43.8%,57.1%,38.2%,22.4%,61%,34.9%
O=C1NC(=O)c2c1c1c3ccccc3[nH]c1c1oc3cc(Br)ccc3c21,70.4%,76.9%,31.4%,42.3%,55.9%,48.5%,,92.6%,65.5%

SMILES,growth [1],growth [2],growth [3],growth [4],growth [5],growth [6],growth [7],growth [8],growth [9]
Oc1c(CN2CCCC2)cc(COCc2ccccc2)c2cccnc12,11.3%,74.4%,44.9%,24.9%,-11.1% (active),-19.9% (active),2.6% (active),31%,1.08% (active)
O=C(/C=C/c1ccc(Br)cc1)c1ccc(-n2cc(CN3CCN(c4cc5c(cc4F)c(=O)c(C(=O)O)cn5C4CC4)CC3)nn2)cc1,95%,91.7%,93.6%,82%,91.1%,83%,50.4%,107%,71.2%
O=C(CCCCCCN1CC(=O)N2[C@@H](C3CCCCC3)c3[nH]c4ccccc4c3C[C@H]2C1=O)NO,115%,58.9%,38.1%,62.7%,66%,35.3%,-3.25% (active),60.7%,70.2%
CCN(CC)CCCC(C)Nc1ccc2cc(OC)ccc2n1 (centres undefined),103%,106%,89.8%,95.4%,107%,108%,102%,108%,97.9%
CCNc1nc(-c2ccc(F)cc2)c(C#N)c(=O)n1C,56.8%,57.2%,37.9%,42.8%,57.3%,44%,63.2%,77.5%,65.2%
COC1=CC(c2ccc[nH]2)=N/C1=C\c1[nH]c(C)c(CC(=O)OCc2ccccc2)c1C,-11% (active),4.42% (active),-7.14% (active),2.94% (active),-91.5% (active),-31.7% (active),-75.4% (active),-18.2% (active),-21% (active)
Clc1ccc(-c2cn3ccsc3n2)c(Cl)c1Cl,89.5%,105%,86.4%,93.5%,79.8%,67.7%,80.7%,120%,91%
Cc1ccc(C)c2c1C(O)(C#Cc1ccccc1)c1ccccc1C2(O)C#Cc1ccccc1 (centres undefined),27.7%,38.9%,48.3%,29.4%,36.8%,53.4%,42.5%,80.4%,34.3%
Cc1c2cnccc2c(C)c2c1c1cc(C3OCCCO3)ccc1n2C,1.16% (active),1.09% (active),-23% (active),2.08% (active),-95.8% (active),-43.6% (active),-23.6% (active),-29.6% (active),-1.98% (active)
CCOc1ccc(NC(=O)c2cc(OC)c(OC)c(OC)c2)cc1,31.8%,11.5%,30.5%,29.9%,28.7%,35.7%,35.5%,66.4%,30.1%
Cc1ccc(/C=C(\C#N)C(=O)Nc2ncc(Cc3cc(Cl)ccc3Cl)s2)o1,59%,97%,-0.376% (active),38.8%,51.6%,6.39% (active),11.9%,88.9%,32.2%
CN(C)c1ccc(-c2cc(-c3ccc(Nc4nc(Nc5ccc(Cl)cc5)nc(Nc5ccc(Cl)cc5)n4)cc3)nc(N)c2C#N)cc1,75.9%,80.3%,83.8%,57.7%,66.7%,,72.7%,88.7%,63.3%
CCCCCCCCCCCCCCCCOC(=O)c1c(C)[nH]c(/C=C2\N=C(c3ccc[nH]3)C=C2OC)c1C,56.3%,13.6%,51.4%,45.6%,-80.8% (active),-15.3% (active),-83.9% (active),51.1%,41.7%
O=C(CCl)Nc1ccc2c(Nc3cc(O)ccc3Cl)ncnc2c1,-81.3% (active),-74.5% (active),-96.7% (active),-74.4% (active),-88.4% (active),-68.7% (active),-81.6% (active),-66.4% (active),-89.8% (active)
Cn1c(/C=C/[N+](=O)[O-])cc2ccccc21,-56.7% (active),-53.2% (active),44.3%,7.59% (active),47.2%,42.2%,-79.7% (active),73.3%,
COc1cc2c(cc1O)[C@@]1(C)[C@H](c3ccccc3Br)OC(=O)N1CC2,94.9%,96.7%,102%,71.3%,68%,72.1%,90.6%,99.1%,89.3%
O=C(/C=C/c1cccc(Cl)c1)c1cccc(OCCCCOc2cccc(C(=O)/C=C/c3cccc(Cl)c3)c2)c1,83.6%,76.1%,77.8%,92.2%,98.6%,72.8%,30.5%,99.2%,68.7%
CN1CCN(Cc2cc(NC(=O)c3cccc(C#Cc4cccc5[nH]nc(N)c45)c3)cc(C(F)(F)F)c2)CC1,10.8%,-15.8% (active),22.9%,27.4%,-5.74% (active),12.1%,-90.1% (active),-60.5% (active),22.2%
